The panel holds about 83,000 compounds, 20% with a hit somewhere; the sample as a whole holds those more often.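 Compound tested at a single concentration for 48 hours in 96-well plates; a percent growth value below 10 was scored as active.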 A number with no mark means an inactive call. Activity calls are given as the source filed them.
These molecules were tested on HL-60(TB) leukemia (assay: NCI-60 one-dose screen, 48 h (100 = growth as untreated, 0 = no growth, -100 = all killed)). Conditions: 10 µM unless noted.

Compared with `COc1cc(C(C)n2cc(-c3ccccc3)nn2)ccc1OC1CCCC1` (centres undefined), `CN1CCN(c2nc(-c3csc(-c4cccs4)n3)cc3ccccc23)CC1` is lower in growth: 53.1% for the first, 34.4% for the second.

Compared with `O=S(=O)(c1ccc(NC(=S)NCc2cccnc2)cc1)N1CCCCC1`, `Cn1c(=O)c2c(nc(Br)n2CC(=O)Nc2ccc(F)cc2)n(C)c1=O` is higher in growth: 64.9% for the first, 95.3% for the second.

First: O=[N+]([O-])c1ccc(/C=C/C=C/c2ccccc2)c(Cl)c1
Second: CCOc1ccc(/C=C/C=N/NC(N)=S)cc1
The growth of the first is higher: 91.9% for the first, 42% for the second.

Work on `CC(=O)Nc1c(Br)cc2c(c1Br)Cc1cc(Br)ccc1-2` yielded a growth of 98.5%.

`CCN(CC)CCCNCCCNc1cc(OC)cc2cccnc12` was tested, and the growth was -3.42% (active).
With `CC12CCCC(CC(=O)c3[nH]c4ccccc4c31)C2` (centres undefined) the growth was -0.598% (active).
